# Hits are enriched below; roughly 2.6% of the tested compounds scored in any of these assays.
# KKLEB cytotox = cytotoxicity in KKLEB CF airway cells, primary screen, cytotoxicity control for CF NF-kB inhibitor project, cell-based, uHTS, fluorescence assay plates | AID 602141, 2011 | activity change (cytotoxicity), % at 5 µM | KKLEB CF airway cells viability, ATPlite luminescence, overnight; hits give low values; cells stimulated with P. aeruginosa culture filtrate | 360,000 tested, 0.36% active;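 active means corrected activity change at or below -50% at 5 µM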
# TWEAK Fn14 block = inhibitors of TWEAK-Fn14 signaling, primary screen, luciferase reporter cells, uHTS; TWEAK-stimulated Fn14 reporter cells, luciferase luminescence, 8 h; inhibition, % at 10 µM; 360,000 tested, 2% active; AID 1159606, 2016; in the data active means inhibition above about 50%
# LGR2 inh = inhibitors of bursicon-induced LGR2 CRE-luciferase signal, primary screen, cell-based, HEK293, CRE-luciferase reporter, bursicon stimulation | Drosophila bursicon receptor LGR2 (rickets) | bursicon-stimulated, 4 h | inhibition, % at 9.99 µM | 380,000 tested, 0.35% active;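 active means drop in luminescence signal, shown as inhibition above about 50% in the replicate tests, limit read from the data, passing the limit was not always enough; inconclusive means probably only some replicates passing the limit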;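 further: agonist challenge used bursicon conditioned medium at about half maximal strength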
# CF NFkB block = inhibitors of PAF-induced NF-kB signaling, primary screen, cell-based, GFP fluorescence, uHTS; 360,000 tested, 0.86% active; inhibition, % at 5 µM; KKLEB NF-kB-GFP reporter, GFP fluorescence overnight;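 active means at least 50% inhibition at 5 µM, scaled per plate between neutral and stimulator controls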;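 further: PAF is a Pseudomonas aeruginosa culture filtrate used as stimulus; plate controls were PAF-stimulated DMSO wells for no effect and unstimulated DMSO wells for full effect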
# EWS-Fli block = EWS/Fli-driven NR0B1 reporter inhibitors, primary screen, A673 cells, NR0B1 luciferase, luminescence, MLPCN library | viability-normalised | inhibition, % at 12.6 µM | 350,000 tested, 0.67% active | AID 651661, 2012;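 active means mean inhibition of at least 50% after viability correction, with every replicate also passing that limit; inconclusive means mean reaches 50% but only one of two replicates passes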;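 further: firefly luciferase signal divided by Alamar Blue viability fluorescence both relative to DMSO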
# TROY signal inh = inhibitors of TROY-driven NF-kB signaling, primary screen, Q293 LMP1-TROYcd cells, NF-kB luciferase, uHTS | Q293 LMP1-TROYcd NF-kB luciferase reporter, 4 h | 360,000 tested, 0.98% active | AID 1347056, 2019 | inhibition, % at 10 µM;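 active means compounds whose plate-normalised and pattern-corrected inhibition of the luciferase reporter signal at the single screening dose is 50% or more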
# Active calls of the source: *; ? = inconclusive; · = no result given.
SMILES,KKLEB cytotox,TWEAK Fn14 block,LGR2 inh,CF NFkB block,EWS-Fli block,TROY signal inh
CC(=O)Nc1ccc(/C=C2\CCc3ccccc3C2=O)cc1,-57*,76*,-49,4,-2,71*
CCCC(=O)O[C@]1(C(=O)CO)CC[C@H]2[C@@H]3CCC4=CC(=O)CC[C@]4(C)[C@H]3[C@@H](O)C[C@@]21C,12,-12,-13,95*,0,21
C[C@@H]1CN([C@H](C)CO)C(=O)c2cc(-c3cccc(C#N)c3)cnc2O[C@H]1CN(C)C(=O)c1cnccn1,·,·,9,·,-1,·
COc1ccc(NC(=O)C(Cl)=C(Cl)Cl)cn1,3,-26,12,-2,8,-18
C=CCn1cc(-c2ccccc2)cc(C#N)c1=O,-96*,4,·,8,·,39
CCN(CC)S(=O)(=O)c1cccc2cc(C(=O)O)c(O)cc12,13,79*,·,-22,·,·
COc1ccccc1-c1cc(C(=O)Nc2sc3c(c2C#N)CCC(C)C3)c2ccccc2n1 (stereo unspecified),-5,0,·,-8,·,36
C[C@@H]1CCCCO[C@H](CN(C)Cc2ccccc2)[C@H](C)CN([C@H](C)CO)C(=O)c2cc(NC(=O)c3ccncc3)ccc2O1,·,·,15,·,·,·
Cc1ccc(S(=O)(=O)Nc2ccc3c(c2)C(=O)N([C@H](C)CO)C[C@H](C)[C@H](CN(C)Cc2ccncc2)OCCCC[C@H](C)O3)cc1,·,·,7,·,6,·
N#Cc1cc2cc3c(cc2nc1SCC(=O)OC1CCCCC1)OCO3,-19,-14,·,29,·,11
Cc1ccc(NC(=O)O/N=C/c2c(C)nn(C(C)(C)C)c2C)cc1Cl,-26,103*,99*,14,76*,82*
CN1C(=O)c2cc(NC(=O)c3cscn3)ccc2OC[C@@H]2O[C@@H](CC(=O)N3CCCCC3)CC[C@@H]21,·,·,13,·,1,·
COc1ccc(NC(=O)Nc2ccc3c(c2)C(=O)N([C@H](C)CO)C[C@@H](C)[C@@H](CN(C)C(=O)Nc2ccc(OC)cc2)O3)cc1,·,·,-12,·,-7,·
CO[C@@H]1CC[C@@H]2CCN(C)C(=O)[C@@H](C)CN(C)C(=O)c3cccc(C#N)c3OC[C@H]1O2,·,·,-4,·,3,·
COc1cccc(-c2ccc([C@H]3[C@@H](CO)N(C(=O)c4ccccn4)[C@H]3C#N)cc2)c1,·,·,66*,·,-9,·
Clc1ccc(-c2nc3ccccn3c2CN2CCCCC2)cc1,-6,83*,-3,-8,-3,55*
COc1cc(C(=O)Nc2nc(-c3cccs3)cs2)cc(OC)c1OC,0,56*,59*,-38,-57,45
c1ccc(-c2noc(-c3cccc4ccccc34)n2)nc1,-30,77*,·,-8,·,20
COCCSc1nnc(NS(=O)(=O)c2ccc(C)cc2)s1,5,-2,1,-2,6,54*
C[C@@H]1CN([C@H](C)CO)C(=O)c2cccc(NC(=O)c3cnccn3)c2O[C@H]1CN(C)C,·,·,-2,·,-7,·
c1ccc(NCCSc2nc3ccccc3s2)cc1,14,-6,14,-28,-7,-38
Cc1cc2c(=O)n(Cc3ccco3)c(SCC(=O)c3ccc(Cl)s3)nc2s1,-5,54*,·,-8,·,11
Cc1[nH]c2ccccc2c1/C=N/Nc1nc2ccccc2[nH]1,17,95*,100*,-83,-43,57*
COCCOC(=O)C1=C(C)NC(=O)NC1c1ccc(-c2ccc(F)cc2)o1 (stereo unspecified),-4,-8,-25,3,14,-18
Cc1noc(C)c1NC(=O)Nc1ccc2c(c1)CC(=O)N([C@H](C)CO)C[C@@H](C)[C@@H](CN(C)Cc1ccc(C(=O)O)cc1)O2,·,·,-16,·,-11,·
SMILES,KKLEB cytotox,TWEAK Fn14 block,LGR2 inh,CF NFkB block,EWS-Fli block,TROY signal inh
COc1cc2nc(Nc3ccc(C)c(Cl)c3)nc(N)c2cc1OC,-51*,102*,31,-1,49,33
CC12CCC(O)CC1=CCC1C2CCC2(C)C1CCC21CCC(=O)O1 (stereo unspecified),-6,-7,12,3,-4,10
c1ccc(CSc2nnc(-c3ccco3)o2)cc1,12,-9,-47,-15,-90,-38
CN(c1cccc(NC(=O)Nc2cccc(Cl)c2)c1)S(C)(=O)=O,2,82*,·,14,·,5
Cc1c(C(=O)NCc2cccnc2)oc2ccc(S(=O)(=O)N3CCC4(CC3)OCCO4)cc12,4,-17,·,-5,·,1
COc1ccc(NC(=O)N(C)C[C@H]2OCc3ccccc3-c3c(n(C)c4ccccc34)C(=O)N([C@H](C)CO)C[C@H]2C)cc1,·,·,2,·,21,·
COCC(=O)Nc1ccc2c(c1)C(=O)N(C)C[C@H](OC)[C@@H](C)CN(Cc1cccc(F)c1)[C@H](C)CO2,·,·,-2,·,3,·
O=C(CSc1nc2ccccc2c(=O)n1Cc1ccco1)c1ccc(F)cc1,18,58*,·,-13,·,64*
COc1cccc(C(=O)Nc2nnc(-c3cccs3)s2)c1,9,70*,26,-9,·,16
O=C(O)CSCC(=O)Nc1ccc(C2CCCCC2)cc1,3,92*,29,2,·,83*
CCCCCC(=O)N[C@@H](c1ccccc1)[C@@H](O)C(=O)O[C@H]1C[C@@]2(O)[C@@H](OC(=O)c3ccccc3)C3[C@](C)(C(=O)[C@H](OC(C)=O)C(=C1C)C2(C)C)[C@@H](O)C[C@H]1OC[C@@]31OC(C)=O (stereo partly specified),-20,36,5,20,57*,-8
Nc1nc(Nc2ccc(Cl)cc2)nc2ccccc12,-55*,80*,·,8,·,14
c1ccc(CNc2nc(NCc3ccccc3)c3sccc3n2)cc1,-12,39,-9,-22,18,58*
CC(=O)Nc1ccc(SCC(=O)c2cc(C)n(Cc3cccs3)c2C)cc1,-56*,93*,·,13,·,38
C[C@@H]1CN([C@H](C)CO)C(=O)c2c(c3ccccc3n2C)-c2ccccc2CO[C@@H]1CN(C)S(=O)(=O)c1ccc(C(F)(F)F)cc1,·,·,53*,·,9,·
O=C(Nc1ccc(N2CCOCC2)cc1)c1cn2ccccc2n1,2,68*,·,0,·,24
C#CCN(C[C@@H]1[C@@H](OC(=O)NC2CC2)[C@@H](OC(=O)NC2CC2)Cn2c(=O)n(CCCCCC)c(=O)n21)S(=O)(=O)c1ccc(C)cc1,-8,-24,6,25,6,-10
Cc1ccc(OC(=O)c2oc3ccc(F)cc3c2C)c(C)c1,-69*,-13,-9,53*,·,-20
C=CCn1c2ccccc2c(=O)c2cc(C#CC3(O)CCCCC3)ccc21,-35,2,?,4,-173,70*
C[C@@H]1CN([C@@H](C)CO)C(=O)c2cc(C3=CCCCC3)cnc2O[C@H]1CN(C)Cc1ccccc1,·,·,9,·,-1,·
